# Assay outcomes from PubChem BioAssay.
# Compounds with a hit are over-represented: about 3.1% of the library has one in this group of screens.
# VDR inhibitor = Inhibitors of the vitamin D receptor (VDR): qHTS; Potency, µM, for inactives: max response, negative = inhibition, usual class: inhibitors; AID 504847, 2011; VDR-SRC2-3 peptide fluorescence polarization, 2 h; actives 0.93% (n = 400,000); Vitamin D3 receptor (Homo sapiens), P11473; also: potency is read from the fitted curve at half-maximal effect; % is scaled to controls: 0 for no effect and ±100 for the full control effect
#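 Fluorescence polarization assay measuring small-molecule disruption of VDR binding to the coregulator peptide SRC2-3. Compounds were pin-transferred (23 nl) into the reagent mix and incubated 2 h at room temperature before reading.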
# PTAP TSG101 blk = qHTS Assay for Iinhibitors of HIV-1 Budding by Blocking the Interaction of PTAP/TSG101. Tumor susceptibility gene 101 protein (Homo sapiens), Q99816. Fluorescence polarization, FITC-PTAP peptide / Tsg101 binding. Potency, µM (top dose mostly 115 µM), for inactives: at the highest dose activity change, negative = inhibition, most hits filed as inhibitors. 340,000 tested, under 10 active. AID 493005, 2010; active = well fitted inhibition curve with a large enough effect in the main read-out, with a control signal flat, not every such curve was filed as active; inconclusive = small, poorly fitted or top-dose-only effect, or effect the other way, or a change in a side signal; inactive = no such curve, though single readings can be large or run the other way; also: potency is read from the fitted curve at half-maximal effect; % of control where 0% means no effect
# Target sequence (Q99816 whole entry, looked up): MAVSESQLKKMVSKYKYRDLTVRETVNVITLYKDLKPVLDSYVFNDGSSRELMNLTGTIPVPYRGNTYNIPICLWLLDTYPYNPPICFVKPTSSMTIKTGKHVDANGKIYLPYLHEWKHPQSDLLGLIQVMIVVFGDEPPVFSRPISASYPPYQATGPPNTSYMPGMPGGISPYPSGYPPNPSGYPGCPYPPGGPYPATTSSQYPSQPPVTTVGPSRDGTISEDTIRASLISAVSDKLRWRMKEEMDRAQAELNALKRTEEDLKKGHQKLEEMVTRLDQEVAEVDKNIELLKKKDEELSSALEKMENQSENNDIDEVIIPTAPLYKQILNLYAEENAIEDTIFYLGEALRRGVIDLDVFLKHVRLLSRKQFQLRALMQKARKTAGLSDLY
#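 Fluorescence polarization binding of Tsg101 binding domain (10 uM final) to FITC-labeled PTAP peptide (50 nM final) in HEPES pH 7.5 buffer with NaCl, Tween 20, EDTA, TCEP. Compounds added before peptide; binding 20 min at RT.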
# uPA surface inh = qHTS for Inhibitors of Cell Surface uPA Generation | cell surface uPA generation assay, qHTS | Potency, µM (highest dose often 38.3 µM), for the others: at the top dose activity change, negative = inhibition, usual class: inhibitors | actives 0.31% (n = 330,000) | AID 540303, 2011; active = well fitted inhibition curve with a large enough effect; inconclusive = small, poorly fitted or top-dose-only effect; inactive = no such curve, though single readings can be large or run the other way; tested in mouse RAW 264.7 cells; also: potency is read from the fitted curve at half-maximal effect; % is scaled to controls: 0 for no effect and ±100 for the full control effect; nearly all actives have a fitted effect of over 55% in size
# TSHR antagonist = Antagonists of the Thyroid Stimulating Hormone Receptor: HTS campaign | TSHR-expressing cells, TSH-stimulated cAMP HTRF, 2 h; stronger effect = lower value | activity change, negative = inhibition, % at 11.5 µM | actives 0.2% (n = 330,000);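 active = activity change below a set negative limit, meaning inhibition stronger than a set level, cut at about -70% in these data; inconclusive = activity change between two set negative limits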; also: % is scaled to controls: 0 for no effect and ±100 for the full control effect
#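 Read-out is FRET at 665 nm (cryptate excitation 337 nm) from a cryptate-tagged anti-cAMP antibody, competed by cell cAMP against cAMP-d2. Compounds are tested on freshly harvested TSHR cells challenged with 4nM TSH (EC80) for 2 hours at 37 deg C.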
# PLK1 PBD block = qHTS for Inhibitors of PLK1-PDB (polo-like kinase 1 - polo-box domain): Primary Screen; Potency, µM, inactives show max response, negative = inhibition, actives largely listed as inhibitors; Plk1 PBD binding of FITC phosphopeptide, fluorescence polarization; actives 2.8% (n = 360,000); also: potency is read from the fitted curve at half-maximal effect; series mostly up to about 57 µM; % is scaled to controls: 0 for no effect and ±100 for the full control effect; nearly all actives have a fitted effect of over 65% in size
# * marks the source's active call; other numbers are inactive results; ? = inconclusive; nt = no result given. Unless noted, calls follow the shape of the dose curve; as a rule, active = well fitted curve in the direction sought with a large enough effect; inconclusive = small, poorly fitted or top-dose-only effect, or another doubt; inactive = no such curve, though single readings can be large; an effect the other way counts as inactive or inconclusive.
SMILES,VDR inhibitor,PTAP TSG101 blk,uPA surface inh,TSHR antagonist,PLK1 PBD block
Cc1oc(/N=C/c2ccccc2)c(C#N)c1C,-5.8%,-1.5%,-2.6%,11.2,-12.4%
O=S(=O)(c1cc(Br)c(Cl)s1)N1CCCC1,20.1%,-2.8%,-0.8%,-78.0*,1.4%
Cc1cc(NC(=O)c2cc(-c3ccccc3Cl)nc3ccccc23)no1,11.5%,-1.8%,-1.1%,-3.3,-14.5%
CC(=O)Oc1ccc(/C=C2/C(=O)N(c3ccccc3)N=C2C)cc1,?,-0.3%,2.2%,10.6,2.12µM*
CCCOc1ccc(OCCSc2ncccn2)cc1,-4.7%,-6.0%,0.1%,-5.6,3.9%
COC(=O)c1c(NS(=O)(=O)Cc2ccccc2)sc2c1CCCC2,-2.0%,-9.1%,2.4%,22.0,?
CC(=O)N1c2ccc(S(=O)(=O)N3CCC(C(=O)Nc4cccc(Cl)c4C)CC3)cc2CC1C (stereo not drawn),-3.6%,nt,nt,nt,nt
CCc1ccc(OCC(=O)NC(Cc2c[nH]c3ccccc23)C(=O)O)cc1 (stereo not drawn),-15.9%,nt,nt,nt,nt
Cc1ccc(S(=O)(=O)N2[C@@H](c3ccc(Cl)cc3)C(C(=O)O)=CC[C@H]2c2ccc(Cl)c(Cl)c2)cc1,?,-10.4%,-0.7%,-8.1,?
Cc1ccc(C)c(NC(=O)CCc2ccc(S(=O)(=O)NC3CCCCC3)cc2)c1,-8.4%,-2.9%,2.9%,-6.7,6.7µM*
COc1ccc(CCNS(=O)(=O)c2ccc(Br)s2)cc1,-0.5%,1.3%,-1.5%,0.9,-4.4%
CC(=O)NC1=NN(C(C)=O)C2(S1)C(=O)N(C(C)=O)c1ccc(C)cc12 (stereo not drawn),?,-2.7%,0.8%,18.8,26.7µM*
CCCS(=O)(=O)NC(=O)C1(C)CCCN(C(=O)c2cncc(Br)c2)C1 (stereo not drawn),nt,nt,nt,nt,-2.6%
CCCC(=O)N(C1CC(C)C(C#N)(C#N)C1(C#N)C#N)N(C)C (stereo not drawn),8.91µM*,6.5%,14.6%,?,5.97µM*
COc1ccc(NS(=O)(=O)c2ccc(NC(=S)NCC3CCCO3)cc2)cc1 (stereo not drawn),-4.7%,-3.7%,-1.0%,-4.3,-20.3%
O=C(CCc1ccccc1)NNC(=O)COc1ccc([N+](=O)[O-])cc1,-7.7%,-1.1%,-7.3%,-9.6,0.6%
COc1ccc(CCNc2ncnc3c2oc2ccccc23)cc1OC,0.4%,0.9%,-22.4%,-79.6*,-6.2%
COc1cccc(C(=O)CN2CCN(S(=O)(=O)c3ccc(Cl)cc3)CC2)c1,9.2%,nt,nt,nt,nt
CN(C(=O)COc1cccc(C#N)c1)C1CCS(=O)(=O)C1 (stereo not drawn),-13.0%,-6.0%,6.8%,5.4,-6.7%
Cn1cc([N+](=O)[O-])c(C(=O)Nc2sc3c(c2C#N)CCC3)n1,-8.6%,1.1%,-9.6%,-2.3,-2.2%
Cc1nn2c(-c3cccc(NC(=O)CSc4nc5ccccc5o4)c3)nnc2c2ccccc12,-13.6%,-1.9%,-6.3%,-1.8,23.8µM*
COc1cccc2oc3cc(C#CC4(O)CCCCC4)ccc3c(=O)c12,?,nt,7.08µM*,5.2,-7.9%
CC1(C)CC(=O)C(C(C2=C(O)CC(C)(C)CC2=O)c2ccc(Cl)c([N+](=O)[O-])c2)C(=O)C1 (stereo not drawn),-0.1%,-5.3%,-0.3%,-9.2,-10.5%
O=S(=O)(c1ccc(Br)cc1)N1CCN(c2nc(-c3ccccc3)nc3ccccc23)CC1,-5.5%,nt,nt,nt,nt
Cc1ccc(C(=O)N[C@H](C(=O)OCc2nnc(-c3ccccc3)o2)C(C)C)cc1,21.3%,-3.6%,-1.9%,-2.2,-13.7%
SMILES,VDR inhibitor,PTAP TSG101 blk,uPA surface inh,TSHR antagonist,PLK1 PBD block
CCN1C(=NCc2cc(OC)c(OC)c(OC)c2)N[C@@H](c2ccccc2)C(C(=O)OC)=C1C,?,-2.6%,-3.3%,-7.9,23.8µM*
COc1ccc(-c2n[nH]c(=S)n2-c2ccc(Br)cc2)cc1OC,0.7%,-0.2%,-5.2%,-12.3,-6.5%
C#CCSc1nccc(-c2nn(-c3ccc(C)cc3)ccc2=O)n1,?,-0.7%,-4.1%,-1.8,26.7µM*
COc1ccccc1NC(=O)CCCCCN1C(=O)c2cccc([N+](=O)[O-])c2C1=O,-11.8%,-5.1%,8.1%,-8.2,-15.4%
O=c1cc(-c2ccccc2)[nH]n1-c1ccccc1,6.1%,-0.2%,-0.2%,nt,5.7%
O=C(c1cccc(F)c1)N1CCC2(CC1)CCN(c1ncccn1)CC2,0.5%,nt,nt,nt,nt
COc1ccc(N2CCN(C(=O)CCc3c[nH]c4ccccc34)CC2)cc1,5.8%,-0.2%,1.1%,-3.4,0.5%
O=C(NCCc1nc2ccccc2n1CCOc1ccc(Cl)cc1)C1CCCCC1,-6.9%,nt,nt,nt,nt
CCc1nc2ccc(C(=O)NC3CCC(C)CC3)cc2nc1CC (stereo not drawn),-25.1%,-5.5%,5.1%,-15.2,29.9µM*
Cc1cc(NS(=O)(=O)c2ccc(NC(=O)c3cc(-c4ccccc4Cl)nc4ccccc34)cc2)no1,6.9%,-0.4%,-3.0%,0.4,67µM*
CN(CC(=O)Nc1cccc(F)c1)C(=O)CSc1ccccc1,-2.7%,-2.0%,0.3%,0.4,15µM*
COCCC1CCCCN1C(=O)c1cc(COc2ccc(-n3cncn3)cc2)on1 (stereo not drawn),-1.0%,-3.5%,-2.3%,-27.9,6.4%
O=C(CCC(=O)N1CCN(c2ccc(O)cc2)CC1)c1cccs1,11.6%,-2.7%,3.98µM*,4.2,4.1%
COC(=O)[C@]1(CC(C)C)N[C@H](c2ccc(SC3CCCCC3)c(OC)c2)[C@@H]2C(=O)N(C)C(=O)[C@@H]21,-4.6%,-3.2%,-7.2%,-1.3,-9.2%
COc1ccc(NC(=S)NCCN2CCC(C)CC2)cc1Cl,?,-1.4%,-1.6%,-23.1,10.6µM*
Cc1cc(C(=O)Nc2sc3c(c2C#N)CCCC3)no1,-15.8%,-12.5%,nt,-2.9,26.7µM*
NC(=O)NOCc1ccc(Cl)cc1Cl,-22.5%,-0.2%,-1.9%,-5.6,26.7µM*
